# The campaign covered roughly 300,000 compounds. About 37,000 (12%) were called active. This excerpt belongs to a sample that is enriched for actives. Unmarked numbers belong to inactive results. Cut-off read from the data, not from the text of the source: active = max response mostly above about 13% (no sharp cut-off); inactive = mostly below about 14%.
# Experiment: Cycloheximide Counterscreen for Small Molecule Inhibitors of Shiga Toxin; note: read at 38.3 µM for the half of the compounds with a filed dose; 0% is about no effect
# Settings: cell reporter, cycloheximide protein synthesis inhibition counterscreen; active compounds read high
row,SMILES,max response
1,O=C(Nc1ccc(-c2nnc(-c3ccccc3)o2)cc1)C1CCCO1 (stereo not drawn),39.1% (active)
2,Cc1ccc2c(cnn2C(=O)CCC(=O)NC2CCCC2)c1,1.35%
3,CC1=NN(Cc2ccccc2)C(=O)/C1=C/c1ccc(N(C)C)cc1,3.72%
4,COCCNC(=O)C(c1ccc(C)cc1)N(C(=O)CCC(=O)Nc1ccccn1)c1cccc(C)c1 (stereo not drawn),-1.18%
5,COc1cccc(NCCC(=O)c2cccc([N+](=O)[O-])c2)c1,34.7% (active)
6,Cc1cccc(/C=N/NC(=O)CNc2cccc3ccccc23)n1,45.5% (active)
7,Cc1ccc(-c2nnc(SC(C)C#N)n2N)cc1 (stereo not drawn),5.06%
8,Nc1cc(N2CCCCCC2)c2nonc2c1[N+](=O)[O-],-1.67%
9,c1ccc(CSc2nnc(-c3ccco3)c(-c3ccco3)n2)cc1,5.66%
10,COC(=O)COc1ccc2c(c1C)O/C(=C\c1ccco1)C2=O,8.5%
11,O=C(CNC(=O)c1cccs1)N/N=C/c1cccc(Br)c1,-3.86%
12,CC(OC(=O)CN1C(=O)COc2ccccc21)C(=O)NCc1ccc(F)cc1 (stereo not drawn),-2.2%
13,O=c1c2ccccc2nc(/C=C/c2ccc(F)cc2)n1-c1ccccc1O,6.44%
14,Cc1c(C(=O)Nc2cccc(Cl)c2)cn2c(nc3ccccc32)c1C#N,-2.2%
15,O=C(CCc1nc2ccccc2c(=O)[nH]1)OCC(=O)c1cccc(Cl)c1,-1.24%
16,Cc1c(NC(=O)c2cc(-c3ccc(Br)cc3)on2)c(=O)n(-c2ccccc2)n1C,-1.9%
17,CCC(=O)OCc1c(C(F)(F)F)nn(C)c1Oc1cccc(C(F)(F)F)c1,-1.08%
18,CC1Cc2cc(/C(O)=C3\C(=O)C(=O)N(Cc4cccnc4)C3c3ccccc3F)ccc2O1 (stereo not drawn),-1.92%
19,CN(C)c1ccc(/C=N/NC(=O)c2ccc(Cn3cc(Br)cn3)o2)cc1,56.4% (active)
20,CCN(CC)S(=O)(=O)c1ccc(N2CCOCC2)c(NC(=O)C2COc3ccccc3O2)c1 (stereo not drawn),4.39%
21,COc1cc(N/C=C2\CC(=O)NC(C)=C2C#N)cc(OC)c1OC,-2.39%
22,Cc1ccc(COc2ccc(/C=N/NC(=O)CN3CCCCC3)cc2)cc1,32.7% (active)
23,Cc1nn(C)c(C)c1CN(C(=O)CCc1nnc(Cc2c[nH]c3ccccc23)o1)C(C)C,-2.58%
24,Nc1cccc(CCc2nc3ccccc3[nH]2)c1,24% (active)

row,SMILES,max response
1,CCCCN(Cc1ccccc1)C(=O)C1CCN(Cc2sccc2C)CC1,-5%
2,O=C(c1cc2ccccc2s1)N1CCN(c2ccccn2)CC1,-0.772%
3,COc1cc(SC#N)ccc1N=Cc1c(C)[nH]n(-c2ccc(C)cc2)c1=O,-1.77%
4,O=c1[nH]c(-c2cccs2)nc2ccccc12,20%
5,Nc1ccccc1Sc1ccc(C(F)(F)F)cc1[N+](=O)[O-],-0.845%
6,O=C(c1cc2cc(Br)cc(Br)c2oc1=O)N1CCOCC1,0.493%
7,Cc1ccccc1NC(=O)Cn1cc(C(=O)C2CC2)c2ccccc21,-4.37%
8,CCNS(=O)(=O)c1ccc(NC(=O)Nc2cccc(OC)c2)cc1,10.4%
9,CC1(C)N=C(c2ccccn2)C(C)(C)N1O,-7.15%
10,Cc1cccc(-n2ncc(Cl)c(Cl)c2=O)c1,-10%
11,COc1ccc2nc(Nc3nc4ccc(NC(C)=O)cc4s3)sc2c1,6.12%
12,O=C(NC(=S)Nc1ncccn1)c1ccccc1Br,14.4% (active)
13,COc1cc(CC(=O)Nc2nc(-c3ccc(F)c(F)c3)cs2)cc(OC)c1OC,-5.65%
14,O=C(Nc1nc2ccc([N+](=O)[O-])cc2s1)c1ccc(S(=O)(=O)N2CCCc3ccccc32)cc1,-2.29%
15,Cc1ccc(N2CCN(c3ccc(C)cc3)C2c2ccccn2)cc1,21.8% (active)
16,COc1ccc(C(C(=O)NCc2ccccc2)N(Cc2cccs2)C(=O)c2cnccn2)cc1 (stereo not drawn),0.798%
17,O=c1cc(-c2ccccc2)[nH]c2cc(F)ccc12,-3.07%
18,O=C(CC(=O)N/N=C\c1cccc(Cl)c1Cl)NCc1ccccc1,8.71%
19,S=C(NCCc1ccccc1)NCc1ccccc1Cl,2.05%
20,O=C(O)c1ccccc1-c1ccccc1C(=O)NCCc1ccccc1,0.507%
21,COc1ccc(-n2ncc3c(N4CCCc5ccccc54)ncnc32)cc1,44.9% (active)
22,CCCOc1ccc(NC(=O)C2CCCNC2=O)cc1 (stereo not drawn),16.5%
23,CC(C)(C)c1ccccc1NC(=O)CN1C(=O)NC2(CCCC2)C1=O,-4.11%
24,COCCN1C(=O)N(c2ccc(Cl)cc2)C(=O)C1CC(=O)Nc1cc(OC)cc(OC)c1 (stereo not drawn),-0.589%

row,SMILES,max response
1,O=c1ccc2cc(S(=O)(=O)Nc3ccccc3F)ccc2o1,-3.48%
2,Cc1ccoc1C(=O)Nc1cccc(Oc2ccccc2)c1,62.1% (active)
3,Fc1ccc(COc2ccc(-c3nnco3)cc2)cc1,52.6% (active)
4,N#Cc1ccc(/C=C2\CCn3c2nc2cc(C(=O)O)ccc2c3=O)cc1,-2.31%
5,O=C(Nc1ccc(Br)cc1F)C1CC(=O)N(C2CCCCC2)C1 (stereo not drawn),-2.46%
6,Cc1ccc(NC(=O)CN(C)C(=O)COC(=O)C(C)(C)Oc2ccc(Cl)cc2)cc1,-3.38%
7,FC(F)(F)c1nc(-c2ccccc2)ncc1-c1nnnn1-c1ccccc1,-1.17%
8,O=C(Nc1nnc(C2CC2)s1)c1cc(Cl)sc1Cl,12.2% (active)
9,COCCC(=O)N1CCC(Oc2ccc(C(=O)NCc3ccon3)cc2)CC1,2.55%
10,CCCSc1nc(NCc2ccco2)c2c3c(sc2n1)COC(C)(CC)C3 (stereo not drawn),24.2%
11,O=C(Nc1ccnn1C1CCN(C/C=C/c2ccc(F)cc2)CC1)C1CCCC1,-1.88%
12,COc1cccc(NC(=O)CN(C)C(C)C(=O)Nc2ccc(C#N)cc2)c1 (stereo not drawn),11.8%
13,N#C/C(=C(/O)COC(=O)COc1ccc(Cl)cc1)c1nc2ccccc2[nH]1,-7.7%
14,Cc1c(CCO)sc[n+]1CC(=O)OC12CC3CC(CC(C3)C1)C2,-2.92%
15,O=C(Nc1ccc(Cl)cc1)Nc1ccc(Oc2cccnc2)nc1,46.4% (active)
16,CCCn1nnc2sc3c(c2c1=O)CCC(C)C3 (stereo not drawn),35.5% (active)
17,CC(C)c1ccc(Nc2ncccc2C#N)cc1,43.2% (active)
18,CCOC(=O)c1sc(NC(=O)c2ccncc2)nc1C,0.888%
19,CC(NC(=O)C(C)(C)C)C(c1cccs1)N1CCN(Cc2ccccc2)CC1 (stereo not drawn),1.72%
20,O=C(Cn1cnc2ccccc21)N/N=C/c1ccco1,7.5%
21,COc1cccc(CNS(=O)(=O)c2ccc3c(c2)CC(C)N3C(=O)C2CCC2)c1 (stereo not drawn),8.91%
22,Cc1cc(C)c(C(=O)CSc2nc(C)cc(=O)[nH]2)c(C)c1,6.02%
23,Cc1ccc2c(c1)N(CC(=O)NCCCN1CCCCC1)C(=O)c1cccnc1O2,1.05%
24,CC1(C(=O)O)CCC(C(=O)Nc2ccc(Cl)c(Cl)c2)C1(C)C (stereo not drawn),-1.72%

row,SMILES,max response
1,O=C(N[C@@H](Cc1ccccc1)C(=O)OCc1ccccc1)c1nc[nH]c1C(=O)N[C@@H](Cc1ccccc1)C(=O)OCc1ccccc1,-1.4%
2,CCCc1nnc(NC(=O)c2cc(OC)cc(OC)c2)s1,8.3%
3,Cn1sc(NC(=O)c2ccccc2)nc1=O,9.66%
4,Cc1n[nH]c(=O)n1-c1ccc(C(C)C)cc1,4.16%
5,CC(=O)N(Cc1cc(=O)[nH]c2ccccc12)c1ccc(C)cc1C,-0.991%
6,Cn1c(=NC(=O)CSCC(=O)N2CCOCC2)sc2ccccc21,11%
7,O=C(NCCc1ccc2c(c1)OCCO2)c1cc2ccccc2o1,8.84%
8,COc1cccc(NC(C)=[N+](C)CCNS(=O)(=O)c2ccc(Cl)cc2)c1,43.4% (active)
9,COC(=O)c1sc(N2CCN(Cc3ccccc3)CC2)nc1N,-1.52%
10,CN(C)c1nc(NN)nc(Nc2ccc(F)cc2)n1,-3.59%
11,Cc1cc(OC(=O)c2ccc(OC(C)C)cc2)c([N+](=O)[O-])c(=O)[nH]1,10.8%
12,O=[N+]([O-])c1cc(Cl)cc(/C=N/NC(=S)Nc2cc(S(=O)(=O)N3CCOCC3)ccc2Cl)c1O,6.73%
13,CSc1ccc(/C=N/N2CCN(Cc3ccccc3Cl)CC2)cc1,16.6% (active)
14,O=C1N=C2SCCN2/C1=C\c1c(Cl)cccc1Cl,1.23%
15,Cn1cnc(S(=O)(=O)Nc2ccc3c(c2)OCCO3)c1,-2.48%
16,COc1cccc(N(C(=O)c2ccn[nH]2)C2(C(=O)Nc3c(C)cccc3C)CCCCC2)c1,-5.43%
17,Cc1ccc(C(=O)Nc2nc(N)n(-c3ccccc3)n2)cc1,20.3% (active)
18,Cc1ccc(NC(=O)NCC(c2cccnc2)N2CCOCC2)cc1 (stereo not drawn),-4.08%
19,COc1ccc(C(=O)NC(=S)N2CCCCC2c2cccnc2)cc1OC (stereo not drawn),1.6%
20,Cc1c(C(=O)NC(=S)NCc2cccnc2)oc2ccccc12,6.33%
21,COc1ccccc1N1CCN(c2ccc([N+](=O)[O-])nc2)CC1,12.7%

# Reference: PubChem BioAssay AID2314 (National Center for Advancing Translational Sciences (NCATS), 2010)
